# NIH3T3 tox = kills NIH 3T3 cells; NIH 3T3 viability, CellTiter-Glo ATP luminescence, 48-72 h; Potency, µM (top dose mostly 96.7 µM), for the others: at the top dose activity change, negative = cytotoxicity, hits mostly inhibitors; hit rate 4.3% among 94,000; note: % is set by controls: 0 for no effect and ±100 for the full control effect; nearly all actives have a fitted effect of over 55% in size
#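 ATP-dependent luminescence (CellTiter-Glo) served as the viability signal for NIH 3T3 cells treated with compound for 48 or 72 hr at 37 °C.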
# FLuc inh = inhibitors of firefly (Photinus pyralis) luciferase; AID 1347043; hit rate 2.5% among 76,000; purified P. pyralis luciferase, luminescence, biochemical; Potency, µM (highest dose often 115 µM), usual class: inhibitors; P08659; note: % is set by controls: 0 for no effect and ±100 for the full control effect; nearly all actives have a fitted effect of over 65% in size
#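 Luminescence read by CCD imaging after purified firefly luciferase (10nM final) was added to substrate buffer holding 10uM D-luciferin and 10uM ATP, pH 7.5, pre-dosed with compound.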
# HEK cytotox = HEK 293 cell cytotoxicity; Potency, µM (titrated, usually from 115 µM), for the others: at the top dose activity change, negative = cytotoxicity, most hits filed as inhibitors; hit rate 6.6% among 94,000; AID 1345083; HEK 293 viability, ATP luminescence (CellTiter-Glo), 48-72 h; note: % is set by controls: 0 for no effect and ±100 for the full control effect; nearly all actives have a fitted effect of over 60% in size
#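 Read-out: CellTiter-Glo ATP luminescence. Cells: HEK 293, 250 cells/well. Exposure: 48 or 72 hr, 37 degree Celsius.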
# hNpr1 antagonist = blocks ANP-stimulated signaling of human Npr1 receptor; Potency, µM (titrated, usually from 46.3 µM), for the others: at the highest dose activity change, negative = inhibition, most hits filed as inhibitors; hit rate 1.6% among 76,000; HEK293 hNpr1 GloSensor cGMP, ANP-stimulated luminescence; P16066; calls by dose curve; note: % is set by controls: 0 for no effect and ±100 for the full control effect; nearly all actives have a fitted effect of over 60% in size
# Target sequence (P16066 whole entry, looked up): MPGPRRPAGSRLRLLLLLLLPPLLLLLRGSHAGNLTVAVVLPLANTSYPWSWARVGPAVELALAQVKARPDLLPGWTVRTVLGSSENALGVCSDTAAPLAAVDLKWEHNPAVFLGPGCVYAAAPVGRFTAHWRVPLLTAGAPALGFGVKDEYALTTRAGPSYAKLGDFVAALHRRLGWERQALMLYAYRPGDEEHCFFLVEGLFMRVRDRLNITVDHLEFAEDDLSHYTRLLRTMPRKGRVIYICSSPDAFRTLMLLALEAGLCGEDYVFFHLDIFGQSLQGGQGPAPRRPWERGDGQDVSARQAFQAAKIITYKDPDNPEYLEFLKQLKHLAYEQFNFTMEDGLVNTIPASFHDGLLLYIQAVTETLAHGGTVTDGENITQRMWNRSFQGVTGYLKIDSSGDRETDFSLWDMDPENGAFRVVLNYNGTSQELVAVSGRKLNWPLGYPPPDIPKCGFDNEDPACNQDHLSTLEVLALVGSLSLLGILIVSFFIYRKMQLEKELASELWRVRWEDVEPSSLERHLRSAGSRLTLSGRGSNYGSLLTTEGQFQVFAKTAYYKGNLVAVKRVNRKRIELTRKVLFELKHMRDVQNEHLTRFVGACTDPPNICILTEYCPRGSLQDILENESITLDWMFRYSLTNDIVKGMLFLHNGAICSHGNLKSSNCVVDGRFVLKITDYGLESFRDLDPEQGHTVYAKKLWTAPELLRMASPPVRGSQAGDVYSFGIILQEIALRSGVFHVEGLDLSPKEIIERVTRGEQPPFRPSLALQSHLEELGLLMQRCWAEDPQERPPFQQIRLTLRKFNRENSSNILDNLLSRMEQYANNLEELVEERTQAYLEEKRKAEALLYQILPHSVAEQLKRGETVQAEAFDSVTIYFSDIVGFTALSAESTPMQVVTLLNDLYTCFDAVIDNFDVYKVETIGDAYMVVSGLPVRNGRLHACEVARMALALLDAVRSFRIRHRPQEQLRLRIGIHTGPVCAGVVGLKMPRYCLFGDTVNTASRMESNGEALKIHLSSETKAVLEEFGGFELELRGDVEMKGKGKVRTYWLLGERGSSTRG
#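 HEK293 cells stably expressing human Npr1 and cGMP GloSensor pGS-40F, loaded 2 h with 2% GloSensor reagent, given compound 30 min at room temperature. Luminescence read before and 20 min after 0.1 nM hNppA.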
# Npr1 antag conf = hNpr1 antagonism, confirmation assay; hit rate 76% among 1,400; AID 1347044; HEK293 hNpr1 cGMP GloSensor luminescence, ANP-stimulated; Potency, µM (titrated, usually from 57.6 µM), without a hit: top-dose activity change, negative = inhibition, most hits filed as inhibitors; shares compounds with hNpr1 antagonist; calls by dose curve; note: nearly all actives have a fitted effect of over 70% in size
# NPR2 antag = antagonizes human Npr2, subtype selectivity check; shares compounds with hNpr1 antagonist; HEK293 hNpr2 GloSensor cGMP luminescence, CNP-stimulated; Potency, µM (series often up to 57.6 µM), for inactives: top-dose activity change, negative = inhibition, most hits filed as inhibitors; hit rate 67% among 1,400; AID 1347046; calls by dose curve; note: nearly all actives have a fitted effect of over 70% in size
# FLuc inh counter = FLuc enzyme inhibition, Npr1 counter-screen; hit rate 0.7% among 1,400; AID 1347047; purified FLuc enzyme, luminescence, Km substrate; Potency, µM (highest dose often 57.6 µM), inactives show at the highest dose activity change, negative = inhibition, usual class: inhibitors; shares compounds with hNpr1 antagonist; note: 0% is about no effect
# GloSensor ctrl = reduces cGMP signal in GloSensor control cells. hit rate 69% among 1,400. shares compounds with hNpr1 antagonist. Potency, µM (top dose mostly 57.6 µM), without a hit: top-dose activity change, negative = inhibition, hits mostly inhibitors. HEK293 GloSensor cGMP, SNP-stimulated, luminescence. AID 1347051; calls by dose curve; note: % is set by controls: 0 for no effect and ±100 for the full control effect; nearly all actives have a fitted effect of over 70% in size
# * hit, by the source's call; i = inactive; u = inconclusive; x = no result given; [ ] = remark or other dose. A selection: hits, their analogues and other compounds. The true share with any hit is near 11%. Unless noted, calls come from the whole dose curve; as a rule, active = well fitted curve in the direction sought with a large enough effect; inconclusive = small, poorly fitted or top-dose-only effect, or another doubt; inactive = no such curve, though single readings can be large; an effect the other way counts as inactive or inconclusive. Potency is the fitted concentration of half-maximal effect.
SMILES,NIH3T3 tox,FLuc inh,HEK cytotox,hNpr1 antagonist,Npr1 antag conf,NPR2 antag,FLuc inh counter,GloSensor ctrl
CC(=O)N1CC2(Cc3ccccc31)CN([S+](=O)([O-])c1cccc(C(F)(F)F)c1)C2,u,i,u,7%,x,x,x,x
Cc1ccc(CNC(=O)N2CCC(Cc3ccc(C(=O)NC4CC4)cc3)CC2)cc1,u,i,u,u,u,u,0%,u
Cc1ccc(C2Cn3nnc(-c4nc(C5CCCCC5)no4)c3CO2)c(C)c1 (centres undefined),-30%,i,u,u,14µM*,14µM*,-1%,1%
COc1cccc(C(=O)N2CC(Oc3ccccc3-c3nc(-c4cnccn4)no3)C2)c1,u,i,u,-6%,x,x,x,x
Cc1ccc2nc3n(c2c1)[C@@H](CNCc1ccc2c(c1)OCO2)COC3,u,i,u,25µM*,35µM*,35µM*,0%[86.2 µM],31µM*
COc1ccc(CCNC(=O)C2CCc3nnc(-c4cccc(C(F)(F)F)c4)n32)cc1 (centres undefined),-26%,x,-13%,x,x,x,x,x
COc1cccc(-c2ccccc2NC(=O)C2CCN(Cc3cc(OC)ccc3O)CC2)c1,u,i,18µM*,u,24µM*,u,-17%,27µM*
O=C(Nc1ccc2cn[nH]c2c1)c1ccc2c(c1)OCCN(c1ccccc1)C2,40µM*,i,45µM*,u,35µM*,u,-18%[86.2 µM],35µM*
Cc1cccc(NC(=O)Cn2c(-c3ccc(Cl)cc3)nc(C)c(CCO)c2=O)c1C,-7%,i,-17%,-2%,x,x,x,x
Cc1ccc(C(=O)N2CCC(Cc3nc(-c4ccc(F)cc4)no3)CC2)cn1,u,i,u,1.1µM*,1.4µM*,1.9µM*,2%,1.5µM*
COc1ccc(-n2nc(C)c([C@@H]3C=C[C@@H](NS(=O)(=O)c4cccs4)C3)c2C)cc1,u,i,u,u,u,u,-4%[86.2 µM],35µM*
O=C1c2cc(N3CCOCC3)nc(-c3ccc(CO)cc3)c2CN1Cc1ccccc1,u,i,-10%[172 µM],1%[70.6 µM],x,x,x,x
O=C(CN1CCCc2nc(-c3ccncc3)ncc2C1=O)NCCCN1CCCC1=O,-18%,i,-5%,-2%,x,x,x,x
CCc1ccc(C(=O)N2CCC(Cc3nc(-c4ccc(F)cc4)no3)CC2)cc1,u,i,u,1.3µM*,1.5µM*,1.7µM*,4%,1.5µM*
Cc1ccccc1-c1[nH]nc2ncc(-c3cn[nH]c3)nc12,u,i,u,0%[70.6 µM],x,x,x,x
CCCS(=O)(=O)N1CC(Oc2ccc(-c3noc(-c4cccnc4)n3)cc2)C1,u,i,u,14µM*,19µM*,17µM*,-19%,15µM*
Cc1nn(C)cc1C(C)NC(=O)CN1CCCc2nc(-c3ccccc3)ncc2C1=O (centres undefined),-25%,i,u,u,u,-29%,3%,-20%
O=c1[nH]c(C2CCN(Cc3ccc(Cl)cc3)CC2)nc2ccc(F)cc12,-13%,i,-3%,-19%,x,x,x,x
Cc1ccccc1Oc1c(CCC(=O)NCC2CC2)c(C)nn1-c1ccc(F)cc1,25µM*,i,u,u,u,u,3%,u
COc1ccc(C(=O)N2CCC3(CC2)NC(=O)N(c2cccc(F)c2)N3)c(OC)c1,-17%,i,u,-11%,x,x,x,x
COc1ccc(C(=O)NCCn2ccn3nc(-c4cccc(OC)c4)cc3c2=O)cc1,u,i,u,-24%,x,x,x,x
CCOc1ccccc1C(=O)N1CCc2[nH]nc(-c3ccc(F)c(F)c3)c2C1,u,i,u,u,u,u,2%,u
CCN1c2cc(C(=O)NCc3cc(F)ccc3F)ccc2C(=O)N2CCCCC21 (centres undefined),u,i,u,5%,x,x,x,x
O=C(NCc1ccccc1)c1c(-c2cccnc2)cc(=O)n2c1CCCC2,-29%,x,-17%,x,x,x,x,x
COc1ccc(CCC(=O)N2CCC(Cc3nc(-c4ccccc4)no3)CC2)cc1,u,i,35µM*,10µM*,12µM*,15µM*,2%,12µM*
SMILES,NIH3T3 tox,FLuc inh,HEK cytotox,hNpr1 antagonist,Npr1 antag conf,NPR2 antag,FLuc inh counter,GloSensor ctrl
CC(C)(C)C(=O)N[C@H]1CO[C@H]2[C@@H]1OC[C@@H]2Nc1nccc(-c2ccc(-c3ccccc3)cc2)n1,-30%,i,u,u,22µM*,u,-1%,22µM*
COc1ccc(-c2nc(C3CC(=O)N(Cc4ccccc4OC)C3)no2)c(C)c1 (centres undefined),u,i,u,-2%,x,x,x,x
Cc1cccc(-c2cccc(CN3CCC(NC(=O)C4CCCC4)CC3)c2)c1,-9%,x,i,x,x,x,x,x
CC1=C[C@@H](CNC(=O)c2ccncc2)[C@H](C(C)C)C[C@H]1CC(=O)N1CCCC1,-21%[138 µM],u,-19%[172 µM],5%[70.6 µM],x,x,x,x
O=C1COCC2(CN1)CN(c1ccc(Oc3ccccc3)cc1)C2,u,i,u,7.1µM*,11µM*,9.9µM*,-4%[86.2 µM],9.9µM*
CN(C)CC1(O)CCCN(c2ncccc2C(N)=O)CC1 (centres undefined),-2%,i,-4%,6%,x,x,x,x
CN1CCCN(C(=O)c2ccc(F)cc2)c2ccccc21,u,i,-18%,1%,x,x,x,x
Cc1ccc(C(=O)N2CCCC(C(=O)N3CCC(c4nc5ncccc5[nH]4)C3)C2)cc1 (centres undefined),i,x,i,x,x,x,x,x
COc1ccc(CC(=O)NC2CCN(c3cc(-c4ccc(OC)cc4)[nH]n3)CC2)cc1,u,i,u,-25%,u,u,0%,-27%
COc1cccc(-c2noc(CC3CCN(C(=O)CCc4ccccc4)CC3)n2)c1,u,i,u,13µM*,27µM*,24µM*,-7%,24µM*

# Bioassay records deposited in PubChem by National Center for Advancing Translational Sciences (NCATS).
